A selection: hits, their analogues and other compounds. The true share with any hit is near 1.6%.
Fam108B counter: blocks mouse Fam108B hydrolase in RBBP9 counter-screen | recombinant Fam108B, FP-Rh probe fluorescence polarization | inhibition, % at 9.51 µM | actives 0.33% (n = 300,000) | AID 1947;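 active = inhibition above the screen mean inhibition plus 3 SD, computed separately per campaign, cut at about 18% in these data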;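 note: inhibitors lower polarization as less probe binds the enzyme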
PREPL inh: inhibitors of human prolyl oligopeptidase-like enzyme PREPL; recombinant PREPL, fluorescence polarization activity-based probe; actives 0.68% (n = 320,000); Q4J6C6; inhibition, % at 5.96 µM; in the data active = inhibition above about 43%;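 note: 0% = enzyme with DMSO and 100% = wells lacking enzyme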
PME-1 inh: PME-1 (human) inhibition; recombinant PME-1, FP-Rh probe fluorescence polarization; Q9Y570; inhibition, % at 5.9 µM; actives 0.53% (n = 320,000);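 active = inhibition above the campaign mean of all compounds plus 3 SD, cut at about 26% in these data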;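 note: competitive labeling of PME-1 active site by serine hydrolase directed probe; 0% = PME-1 with DMSO and 100% = wells lacking PME-1 enzyme; inhibitors block probe labeling so polarization falls and inhibition rises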
Target sequence (Q9Y570 whole entry, looked up): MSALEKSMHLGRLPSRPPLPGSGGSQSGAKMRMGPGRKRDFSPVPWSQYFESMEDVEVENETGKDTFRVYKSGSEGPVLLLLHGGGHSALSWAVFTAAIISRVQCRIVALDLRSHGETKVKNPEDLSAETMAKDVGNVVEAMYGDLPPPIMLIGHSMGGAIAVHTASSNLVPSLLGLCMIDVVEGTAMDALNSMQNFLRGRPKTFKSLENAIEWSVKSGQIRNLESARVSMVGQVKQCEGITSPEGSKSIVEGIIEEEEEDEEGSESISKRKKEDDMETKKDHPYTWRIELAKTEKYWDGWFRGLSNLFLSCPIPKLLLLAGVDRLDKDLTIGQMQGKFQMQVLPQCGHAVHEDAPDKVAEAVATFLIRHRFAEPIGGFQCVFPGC
MEX-5 binding: C. elegans MEX-5 TCR-2 RNA binding activity; activity score (negative = inhibition of binding), % at 10 µM; actives 0.38% (n = 300,000); MEX-5/FITC-TCR2 RNA binding, fluorescence polarization; active compounds read low;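 active = inhibition past about -25% in most replicates, and total fluorescence under double the plate's negative control median, limit read from the data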;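 note: 0% = DMSO and -100% = 5 µM competing unlabeled TCR2 RNA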
LYPLA2 inh: LYPLA2 (human) inhibition in PME1 counter-screen | AID 2177 | O95372 | actives 0.38% (n = 320,000) | inhibition, % at 5.9 µM | recombinant LYPLA2, FP-Rh probe fluorescence polarization;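 active = inhibition above the screen-wide mean plus 3 SD, limit set per campaign, cut at about 26% in these data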;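 note: 0% = LYPLA2 with DMSO and 100% = wells lacking LYPLA2 enzyme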
Target sequence (O95372 whole entry, looked up): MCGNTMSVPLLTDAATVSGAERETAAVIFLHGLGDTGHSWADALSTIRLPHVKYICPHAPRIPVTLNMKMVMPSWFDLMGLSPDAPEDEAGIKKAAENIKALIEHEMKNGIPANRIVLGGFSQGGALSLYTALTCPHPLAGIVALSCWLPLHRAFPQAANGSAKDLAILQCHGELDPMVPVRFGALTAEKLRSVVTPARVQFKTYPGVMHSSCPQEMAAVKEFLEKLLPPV
LYPLA1 inh: LYPLA1 (human) inhibition in PME1 counter-screen; recombinant LYPLA1, FP-Rh probe fluorescence polarization; inhibition, % at 5.9 µM; actives 0.16% (n = 320,000); AID 2174;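 active = inhibition above the mean of all tested compounds plus 3 SD, set per campaign, cut at about 14% in these data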;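 note: inhibitors block serine hydrolase probe labeling of LYPLA1 so polarization falls; 0% = enzyme with DMSO and 100% = wells lacking LYPLA1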
LYPLA2 confirm: LYPLA2 (human) inhibition, confirmation counter-screen. shares compounds with LYPLA2 inh. inhibition, % at 5.9 µM. actives 72% (n = 1,100). recombinant LYPLA2, FP-Rh probe fluorescence polarization;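 active = mean inhibition across replicates above the hit cutoff set in the primary screen, cut at about 26% in these data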;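 note: blocked labeling of the enzyme by serine hydrolase FP-Rh probe lowers polarization; 0% = enzyme with DMSO and 100% = wells lacking LYPLA2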
LYPLA2 ABPP: inhibitors of human LYPLA2. shares compounds with LYPLA2 inh. rhLYPLA2 in mouse brain proteome, gel ABPP FP-Rh. inhibition, % at 20 µM. actives 30% (n = 150);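 active = inhibition of LYPLA2 enzyme probe labeling above about 50%, limit read from the data; inactive = inhibition below that limit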;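 note: loss of FP-Rh probe labeling of the LYPLA2 gel band measured as band density; 0% = DMSO only control band and 100% = blank gel background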
Active calls of the source: *; . = no result given.

SMILES	Fam108B counter	PREPL inh	PME-1 inh	MEX-5 binding	LYPLA2 inh	LYPLA1 inh	LYPLA2 confirm	others
O=c1ccc(-c2ccccc2)nn1Cc1ccc(F)cc1Cl	4	-12	1	-1	35*	-3	34*
COc1cc(C(=O)NC(=S)Nc2ccc3oc(=O)ccc3c2)cc(OC)c1OC	-5	1	1	3	4	2	.
CC(NC(=O)c1ccco1)C(=O)N1CCN(c2ccccc2)CC1 (stereo not drawn)	1	-1	3	0	2	5	.
COc1ccc(-n2nc(C(=O)NCC(=O)N3CCN(c4ccc(F)cc4)CC3)c3ccccc3c2=O)c(OC)c1	0	27	-1	0	58*	0	62*	LYPLA2 ABPP=41
O=C(c1cc(COc2ccc(F)cc2F)on1)N1C[C@H]2CC[C@H]1C2	1	15	1	1	27*	2	1
Cc1ccc(Oc2ccc3c(c2)C(=O)N(c2ccc(S(=O)(=O)Nc4nccs4)cc2)C3=O)cc1	3	20	5	-1	63*	-5	54*	LYPLA2 ABPP=53*
Cc1ccc(NC(=O)CN2C(=O)S/C(=C\c3ccc(C(=O)O)cc3)C2=O)cc1	-6	2	-4	0	-5	-4	.
COc1cccc(-n2c(SCC(=O)N3CCCCC3)nc3c([nH]c4ccccc43)c2=O)c1	1	-4	0	1	-1	1	.
O=C1c2c(O)cc(O)cc2O[C@H](c2ccc(O)c(O)c2)[C@@H]1O	6	10	-5	41	29*	-2	39*
CCOC(=O)c1ccccc1NC(=O)c1cccc([N+](=O)[O-])c1	4	2	2	3	-7	0	.
CCOc1ccc(C2C3=C(Nc4nc(N)[nH]c(=O)c42)c2ccccc2C3=O)cc1 (stereo not drawn)	7	16	4	-12	-5	-2	.
CN(C)C(=O)CN1C(=O)NC2(CCc3ccccc32)C1=O (stereo not drawn)	0	2	0	0	7	5	.
Fc1cccc(Nc2nc3ccccc3n3nnnc23)c1	-9	-7	7	-3	-2	-8	.
CC(C)CC(=O)Nc1ccc(C(=O)Cn2nc(C(=O)O)c3ccccc3c2=O)cc1	-14	1	-10	1	44*	0	39*
Cc1cc(C)cc(OCC(O)CN2CCC(CN3C(=O)c4cccc5cccc(c45)C3=O)CC2)c1 (stereo not drawn)	-2	17	-1	0	46*	9	49*
O=C(CN1C(=O)CSc2ccc(C(F)(F)F)cc21)Nc1ccccc1	0	-1	4	-2	37*	1	37*
COc1cc(/C=C2\SC(=O)N(CC(=O)Nc3ccc(C)cc3)C2=O)cc(Cl)c1OCC(=O)O	-6	-6	-1	-1	19	-2	.
COc1ccc(N2CCN(Cc3nc(-c4ccccc4)no3)CC2)cc1	0	20	-5	2	26*	6	16
COc1ccccc1NC(=O)NCCN1CCN(c2cccc(Cl)c2)CC1	-4	-9	5	4	43*	6	32*
COc1cc(OC)cc(C(=O)OC/C(O)=C(\C#N)c2nc3ccccc3[nH]2)c1	1	-6	3	0	-10	-6	.
NC(=O)c1cc([N+](=O)[O-])ccc1Nc1ccccc1	2	-4	7	.	39*	-1	32*
O=C(NCc1ccccc1)C1Nc2ccc(OC(F)(F)F)cc2C2C=CCC12 (stereo not drawn)	3	10	3	-2	0	-3	.
O=c1[nH]c2ccccc2cc1-c1noc(-c2cccnc2)n1	0	8	13	-5	0	-2	.
CC(=O)c1ccc(N2CCN(C(=O)CCCc3nc4ccccc4s3)CC2)cc1	-1	19	5	5	42*	6	44*
Cc1ccc(N2C(=O)c3ccc(C(=O)N4CCN(Cc5ccccc5)CC4)cc3C2=O)cc1	1	13	2	0	33*	2	27*
SMILES	Fam108B counter	PREPL inh	PME-1 inh	MEX-5 binding	LYPLA2 inh	LYPLA1 inh	LYPLA2 confirm	others
CN(C1CCCCC1)S(=O)(=O)c1cn(C)c(=O)n(C)c1=O	.	13	3	.	0	0	.
O=C(CN1C(=O)COc2ccc(S(=O)(=O)N3CCCC3)cc21)Nc1cccc(F)c1	3	-2	5	2	41*	-2	47*
O=C(NCCCN1CCN(c2ccccc2F)CC1)Nc1ccc(F)cc1	0	18	-1	4	4	-4	.
c1ccc(-c2nc3ccccc3[nH]2)cc1	5	5	-3	0	7	2	.
Cc1c(C(=O)N(Cc2cccc(Br)c2)C2CCS(=O)(=O)C2)oc2ccccc12 (stereo not drawn)	-1	7	-6	0	-3	-3	.
Cc1cccc(-n2c(N)cc(=O)[nH]c2=S)c1C	3	6	2	1	2	2	.
CCCCCC1CC(CC(=O)Nc2ccc([N+](=O)[O-])cc2)C(=O)O1 (stereo not drawn)	-6	-15	-4	0	36*	1	31*
COc1ccc(NC(=O)C(=O)NCC2CCCN2S(=O)(=O)c2cc(C)ccc2C)cc1 (stereo not drawn)	-3	8	-1	0	-1	-3	.
O=C(NCc1ccccc1CN1CCCC1)c1cc2cc(Cl)ccc2o1	.	24	-3	.	4	-3	.
Cc1ccc(NC(=O)CN2C(=O)S/C(=C\c3cc(C)n(C)c3C)C2=O)cc1	-9	1	-11	-3	-18	-11	.
CC(C)(C)c1ccc(C(=O)N2CCNCC2)cc1	-2	-8	-9	-2	10	1	.
O=C(OCC(=O)N1CCN(Cc2ccccc2)CC1)c1cc(Cl)ccc1[N+](=O)[O-]	.	18	2	.	39*	9	40*
O=C(O)CCCCCN1C(=O)c2ccc(C(=O)O)cc2C1=O	4	1	2	-1	3	0	.
O=C1CCCN1CCC1CCN(C2CC(=O)N(c3ccc(Cl)cc3)C2=O)CC1 (stereo not drawn)	2	7	2	0	33*	5	35*
CCc1ccc(OCC(O)CN2CCC(CN3C(=O)c4cccc5cccc(c45)C3=O)CC2)cc1 (stereo not drawn)	-1	-20	5	-2	29*	-3	29*
COc1ccc(C(=O)NC(=S)Nc2cccnc2)cc1[N+](=O)[O-]	5	-5	5	-1	28*	8	28*
O=[N+]([O-])c1ccc(Oc2ccc(-c3nnco3)cc2)c(Cl)c1	-3	30	1	1	32*	11	22
CCOc1ccccc1-c1cc(-c2ccc(OC)cc2)nc2c1c(=O)n(C)c(=O)n2C	-5	9	-4	1	-6	-1	.
